PubChem BioAssay AID463173 (ICCB-Longwood Screening Facility, Harvard Medical School, 2010)
In all, about 52,000 compounds went through this assay and about 4,300 (8.3%) were called active. Cut-off read from the data, not from the text of the source: active = survival mostly below about 52% (no sharp cut-off); inactive = mostly above about 56%. What follows is part of a selection rich in actives, with near analogues and random picks from the rest.

test system: DeltatarO mutant; test: growth inhibition of S. aureus wild type versus tarO mutant, primary screen, teichoic acid synthesis inhibitors, RN4220, OD600 (AID 463173); conditions: OD600, 18 h, hits give low values, screened at 18.75 µg/mL (by protocol)

Structure (SMILES)	survival
CCn1c(C(=O)NCc2ccc(OC)cc2)cc2sc(Cl)cc21	41% (active)
CSc1ncc(C(=O)N2CCN(c3ccc(Cl)cc3)CC2)c(C)n1	106% (inactive)
CCOc1ccc(NC(=O)c2c(NC(=O)Cc3ccccc3)sc3c2CCCC3)cc1	45% (active)
CCOC(=O)c1c(NC(=O)C2c3ccccc3Oc3ccccc32)sc(C)c1C	12% (active)
CCOc1ccc(CNC(=O)CSc2c3c(nc4cc(Cl)ccc24)CCCC3)cc1	51% (inactive)
COC(=O)c1ccccc1NC(=O)c1ccc2c(c1)CCN2S(=O)(=O)c1ccc(Cl)cc1	69% (inactive)
O=C(Nc1cccc(OC(=O)c2ccco2)c1)c1ccccc1	58% (inactive)
Cc1ccc(Cl)cc1NC(=O)/C(C#N)=C\c1cn(Cc2ccc(F)cc2)c2ccccc12	98% (inactive)
Cc1cn2c(=O)cc(COC(=O)COc3ccccc3C)nc2s1	76% (inactive)
COc1ccc(NC(=O)COCc2cc(-c3ccco3)on2)cc1Cl	112% (inactive)
CCOc1ccc(C(=O)Nc2ccc3c(c2)OCCO3)cc1Br	37% (active)
CCOc1ccc(NC(=O)Cn2c(=O)n(CCCCC(=O)NCc3ccc4c(c3)OCO4)c(=O)c3ccccc32)cc1	85% (inactive)
CC(=O)Nc1nonc1-c1nnc(SCc2ccc(F)cc2)n1C	44% (inactive)
CSc1cccc(NC(=O)N2CCN(S(=O)(=O)c3ccc4c(ccn4C)c3)CC2)c1	58% (inactive)
CCC1=Nc2cc(C(=O)NC3CCC(C)CC3)ccc2Sc2ccc(C)cc21 (configuration not stated)	39% (active)
Cc1nn(C)cc1CN(C)C(=O)c1cc(-c2ccccc2)nc2ccc(Br)cc12	67% (inactive)
Cc1ccc(C(=O)N2CCC(C)CC2)cc1NC(=O)c1nsc2ccccc12	96% (inactive)
CC(C)N(C(=O)CSc1nnc(Cc2csc(Nc3ccccc3)n2)o1)C(C)C	69% (inactive)
NC(=O)c1cc(S(=O)(=O)NCC2CCC(C(=O)Nc3cccc(Cl)c3)CC2)cs1 (configuration not stated)	76% (inactive)
O=C(NCc1cccs1)c1nn(-c2ccccc2)nc1CO	84% (inactive)
O=C(NC1(C(F)(F)F)NC(=O)N(CCc2ccccc2)C1=O)c1ccccc1F (configuration not stated)	76% (inactive)
Cc1ccccc1C(=O)OCc1cc(=O)n2nc(-c3cccs3)sc2n1	117% (inactive)
COc1ccc(-c2nc(S(=O)(=O)c3ccccc3)c(N3CCC(C)CC3)o2)cc1	74% (inactive)

Structure (SMILES)	survival
Cc1ccc(NC(=O)CSc2cn(CC(=O)N3CCCC3)c3ccccc23)cc1Cl	84% (inactive)
Cc1ccc2[nH]cc(C(c3ccccc3)c3ccc(C)s3)c2c1 (configuration not stated)	25% (active)
Cc1cc(F)ccc1S(=O)(=O)Nc1ccc(O)c(Sc2ncn[nH]2)c1	111% (inactive)
Cc1ccc(-n2c(SCc3nc(-c4ccc(Cl)cc4)no3)nnc2-c2ccncc2)cc1	37% (active)
COc1cccc(NC(=O)c2csc3c2CCCCC3)c1	37% (active)
CCc1ccc2[nH]cc(S(=O)(=O)c3ccc(C(C)C)cc3)c(=O)c2c1	62% (inactive)
CC(=O)OC(COc1ccccc1)Cn1cnc2cc(C)c(C)cc21 (configuration not stated)	140% (inactive)
O=C(Nc1ccccc1F)c1ccc(-c2ccccc2)s1	81% (inactive)
COc1cccc(C(=O)NCC(c2ccc(N(C)C)cc2)N2CCCC2)c1OC (configuration not stated)	94% (inactive)
Cc1ccc(CNC(=O)Nc2cc(C(=O)NCc3ccc(C(C)C)cc3)ccc2N2CCCC2)cc1	79% (inactive)
COc1ccc(OCC(=O)Nc2cc(-c3ccccc3F)nn2-c2ccccc2)cc1	92% (inactive)
COc1ccc(OC)c(Nc2nc3ccccc3nc2-n2nc(C)cc2C)c1	16% (active)
CCc1cccc(NC(=O)C2CCCN2S(=O)(=O)c2ccc3c(c2)n(C)c(=O)c(=O)n3C)c1 (configuration not stated)	85% (inactive)
COc1ccc(C)cc1NC(=O)N1CCC(CN2CCC(C)CC2)CC1	91% (inactive)
COCCNC(=O)CCCn1c(SCc2ccccc2Cl)nc2c(sc3ccccc32)c1=O	129% (inactive)
CCc1cc(C(=O)N2CCN(c3ccccc3)CC2)no1	48% (inactive)
CCOc1ccc(C2c3c(-c4ccccc4O)n[nH]c3C(=O)N2Cc2cccnc2)cc1OC (configuration not stated)	90% (inactive)
CCOC(=O)c1cc2c(=O)n3ccccc3nc2n(CC2CCCO2)c1=NC(=O)c1cc(C)cc(C)c1 (configuration not stated)	44% (active)
CCN1CCN(CCCNC(=O)c2ccc3c(c2)sc2nc(-c4ccc(C)cc4)cn23)CC1	26% (active)
COc1ccc2c(c1)CC(C(=O)NCCCN1CCN(c3ccccc3F)CC1)CO2 (configuration not stated)	87% (inactive)
COc1ccc(N(CC(=O)N2CCN(c3ccc(F)cc3)CC2)S(=O)(=O)c2c(C)n[nH]c2C)cc1	70% (inactive)
C#CCn1c(O)c(N=NC(=O)c2ccccc2-n2cccc2)c2ccccc21	60% (inactive)
CCc1ccccc1NC(=O)C1CCCN(S(=O)(=O)c2ccc3[nH]c(=O)ccc3c2)C1 (configuration not stated)	88% (inactive)

Structure (SMILES)	survival
CCOC(=O)CSc1nnc(CNc2ccc(C)cc2C)n1-c1ccccc1	58% (inactive)
Cc1scc(CN2CCN(c3ccccc3F)CC2)c1C	64% (inactive)
COc1ccc(OC)c(CNC(=O)c2cc3ccc4cccnc4c3[nH]2)c1	112% (inactive)
COc1cc(NC(=O)CC2C(=O)N(c3cccc(C)c3)C(=O)N2Cc2ccc(F)cc2)cc(OC)c1 (configuration not stated)	94% (inactive)
Cc1ccc2c(CC(=O)N3CCN(c4cccc(Cl)c4)CC3)coc2c1	75% (inactive)
COc1ccc(CC(=O)Nc2ccc3nc(Nc4cccc(Cl)c4)cc(C)c3c2)cc1	98% (inactive)
CN1CCSc2ccc(C(=O)NCc3ccccc3)cc21	67% (inactive)
COc1cccc(NS(=O)(=O)c2ccc3[nH]cc(C(=O)N(C)C4CCCCC4)c(=O)c3c2)c1	98% (inactive)
Cc1nc2cc(-c3ccccc3)nn2c(C)c1CCC(=O)NCCc1ccccc1	54% (inactive)
CCCn1c2ccccc2c2cnn(CC(=O)N3CCN(c4ccccc4F)CC3)c(=O)c21	-4% (active)
COc1cc2c(-c3ccccc3Cl)nc3c(c(C)nn3-c3ccccc3)c2cc1OC	57% (inactive)
CCOC(=O)N1CCc2c(sc(NCc3ccc(N(CC)CC)cc3)c2C(=O)Nc2cc(OC)ccc2OC)C1	71% (inactive)
Cc1ccc(C(=O)Nc2cc(-c3nc4ncccc4o3)ccc2C)c(C)c1	98% (inactive)
COc1ccccc1-c1noc(-c2ccc(N3CCN(c4ccccc4)CC3)c([N+](=O)[O-])c2)n1	44% (active)
COc1ccc(Cl)cc1N(C)C(=O)Cc1noc2ccc(C)cc12	50% (inactive)
CN(C(=O)CSc1nc2ccccc2n1CC(=O)NCc1ccc(F)cc1)c1ccc(F)cc1	128% (inactive)
COc1ccccc1C(=O)Nc1nnc2n1CCS2	69% (inactive)
Cc1ccccc1CS(=O)(=O)Cc1ccc(C(=O)NCCc2ccccc2)o1	86% (inactive)
CC(C)NC(=O)CCC(=O)N1Cc2ccccc2Oc2ncccc21	0% (active)
Cc1ccc(NC(=O)c2c(NC(=O)Cc3ccccc3)sc3c2CCCC3)cc1	28% (active)
CC1=C(C(=O)Nc2ccccc2)C(c2cccc(Cl)c2)n2nc(SCC(=O)c3ccc(C)cc3)nc2N1 (configuration not stated)	52% (active)
COc1ccccc1NC(=O)Cn1c(=O)n(-c2cccc(Cl)c2)c(=O)c2sc3ccccc3c21	103% (inactive)
COc1ccc(CN2CCN(c3ncnc4sc5c(c34)CC(C)CC5)CC2)cc1F (configuration not stated)	83% (inactive)

Structure (SMILES)	survival
CCc1nnc(NC(=O)c2nc(SCc3ccccc3F)ncc2Cl)s1	31% (active)
CCN(C1CCCCC1)S(=O)(=O)c1cccc(S(=O)(=O)N2CCCC2)c1	70% (inactive)
Cc1nc2nc(NC(=O)CC(C)C)[nH]n2c(=O)c1Cc1ccccc1	113% (inactive)
O=S(=O)(c1ccc(Cl)cc1)N1CCC(c2ccncc2)CC1	73% (inactive)
CCOC(=O)CC(NC(=O)Cn1nnc(-c2ccc(C(F)(F)F)cc2)n1)c1ccccc1Cl (configuration not stated)	73% (inactive)
Cc1oc(-c2ccccc2F)nc1CS(=O)(=O)CC(=O)N1CCN(c2ccccc2)CC1	77% (inactive)
COc1ccc(CNC(=O)c2cc3c(=O)n(Cc4cccs4)ccc3nc2C)cc1	37% (active)
CCOc1ccc(C(=O)Nc2nnc(SCc3cc(=O)c4cc(C)ccc4[nH]3)s2)cc1	91% (inactive)
COc1ccc2oc(=O)c(C(=O)N3CCN(c4ccc(C)cc4)CC3)cc2c1	91% (inactive)
Cc1ccc(Cl)cc1N1CCN(C(c2ccc(F)cc2)c2nnc(-c3ccccc3)o2)CC1 (configuration not stated)	55% (inactive)
CCOc1ccc(C(=O)Nc2ccc3nc(SCc4ccccc4)sc3c2)cc1	91% (inactive)
COc1ccc(NC(=O)c2cc3c(=O)n(Cc4cccs4)ccc3nc2C)cc1	75% (inactive)
CC(C)(C)OC(=O)N1C(C(=O)O)CSC1c1cccc(Br)c1 (configuration not stated)	101% (inactive)
Cc1ccc2occ(CC(=O)N(Cc3ccc(N(C)C)cc3)C3CCS(=O)(=O)C3)c2c1 (configuration not stated)	74% (inactive)
CCOC(=O)c1cc(NC(=O)c2ccc(C)cc2)c(=O)n2c1oc1ccc(Cl)cc12	55% (inactive)
COc1ccc(S(=O)(=O)N/N=C(/C2CCCCC2)C(F)(F)F)cc1	35% (active)
Cc1cccc(-n2cnc3cc(C(=O)NC4CCCCCC4)ccc32)c1	106% (inactive)
COc1ccc2oc(=O)cc(CN3CCN(c4ccccc4OC)CC3)c2c1	77% (inactive)
Cc1ccc(-c2nc(CNC(=O)Nc3ccccc3)c(C)o2)cc1	71% (inactive)
Cc1ccc(Cn2c(=O)n(-c3ccc(C)c(C)c3)c(=O)c3c(C)c(C)sc32)cc1	71% (inactive)
Cc1cc(C)cc(NC(=O)C2CCCN2S(=O)(=O)c2ccc3c(c2)CCCC(=O)N3)c1 (configuration not stated)	83% (inactive)
Cc1cc(Br)cc(C)c1OCC(=O)Nc1ccc(S(=O)(=O)Nc2ncccn2)cc1	56% (inactive)
CCOCCc1nn2c(=O)cc(COC(=O)COc3ccc(C)c(C)c3)nc2s1	89% (inactive)
